LASV entry inh = blocks Lassa virus binding to or entry into cells; Lassa virus pseudotype entry inhibition, cell reporter; Potency, µM (highest dose often 37.9 µM), hits mostly inhibitors; 300,000 compounds, 1.2% hits; AID 540256; calls by dose curve; tested in HEK293 cells; note: nearly all actives have a fitted effect of over 50% in size
FBPA Giardia inh = inhibitors of Giardia lamblia fructose-1,6-bisphosphate aldolase; A8B2U2; purified Giardia FBPA; Potency, µM (highest dose often 59.6 µM), usual class: inhibitors; 290,000 compounds, 0.71% hits; note: nearly all actives have a fitted effect of over 55% in size
Target sequence (A8B2U2 whole entry, looked up): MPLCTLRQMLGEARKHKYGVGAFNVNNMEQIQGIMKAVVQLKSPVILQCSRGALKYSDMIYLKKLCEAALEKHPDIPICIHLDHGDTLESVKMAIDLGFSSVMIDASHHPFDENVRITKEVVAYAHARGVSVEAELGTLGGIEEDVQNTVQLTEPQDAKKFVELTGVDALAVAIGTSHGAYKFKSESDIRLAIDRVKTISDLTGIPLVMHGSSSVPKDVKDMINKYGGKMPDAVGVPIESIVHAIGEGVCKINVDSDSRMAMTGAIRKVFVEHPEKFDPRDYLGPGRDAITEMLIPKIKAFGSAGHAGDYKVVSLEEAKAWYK
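Giardia FBPA (40 nM reagent) was preincubated 10 min at RT with compound (up to 57.5 uM final), then substrate plus GAPDH/TPI/NAD/arsenate coupling system with diaphorase/resazurin was added; resorufin fluorescence (525/598 nm) was read after 20 min.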
HCV inh = HCV inhibition; Huh7.5.1 HCVcc-Cre infection, luciferase reporter, 44 h; Potency, µM (series often up to 41.8 µM), most hits filed as inhibitors; 340,000 compounds, 3.4% hits; AID 651820
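Antiviral activity was scored by luciferase reporter output from cells infected with HCVcc-Cre (~0.5 moi) in presence of compound, 44 h infection period, cells seeded 1,000/well 4 h prior.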
FMDV antiviral = foot and mouth disease virus antiviral activity. FMDV antiviral cell-based qHTS. Potency, µM (top dose mostly 57.9 µM), usual class: inhibitors. 410,000 compounds, 1.2% hits. AID 1159524; calls by dose curve; tested in HEK293T cells; note: read-out not given here; nearly all actives have a fitted effect of over 45% in size
Marburg entry inh = inhibitors of Marburg virus binding or cell entry. Marburg virus pseudotyped entry inhibition, cell reporter. Potency, µM (highest dose often 37.8 µM), hits mostly inhibitors. 300,000 compounds, 1.8% hits. AID 540276; calls by dose curve; tested in HEK293 cells
HCMV antiviral = human cytomegalovirus inhibition. HFF cells, HCMV-luciferase reporter, 72 h; active compounds read low. activity change, negative = inhibition, % at 57.5 µM. 410,000 compounds, 4.5% hits. AID 1259415; in the data active = activity change below about -60%; inconclusive = no clear call, values can overlap the other calls; inactive = above about -39%
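Human foreskin fibroblasts infected with luciferase-reporter HCMV at MOI 1 PFU/cell, compounds at two doses. Luciferase measured 72 h post infection; normalized to buffer-only basal and Salinomycin (10uM) controls.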
A number is an active result; 0 = inactive; ? = inconclusive; - = not tested or not shown; + = active, no number; ! = not active in a repeat; [ ] = remark or other dose. Compounds with a hit are over-represented: about 8.3% of the library has one in this group of screens. Unless noted, calls come from the whole dose curve; as a rule, active = well fitted curve in the direction sought with a large enough effect; inconclusive = small, poorly fitted or top-dose-only effect, or another doubt; inactive = no such curve, though single readings can be large; an effect the other way counts as inactive or inconclusive.

SMILES | LASV entry inh | FBPA Giardia inh | HCV inh | FMDV antiviral | Marburg entry inh | HCMV antiviral
CCOc1ccc(OCCCC(=O)Nc2cc(S(=O)(=O)N3CCOCC3)ccc2N2CCOCC2)cc1 | - | - | ? | 0 | - | -90
Cc1nc(N2CCN(S(=O)(=O)c3ccccc3C#N)CC2)c2c(-c3ccccc3)csc2n1 | - | - | 8.9µM | ? | - | -74
CCN1CCN(c2cc(C)c3cc(NC(=S)N4CCCC4)ccc3n2)CC1 | ? | 0 | 0 | 0 | ? | 0
COc1cc(CN2CCCC(n3cc(C(=O)N4CCCC4)nn3)C2)cc(OC)c1 (stereo unspecified) | - | - | - | 0 | - | -
CSCCC(NS(=O)(=O)c1cccs1)C(=O)Nc1ccc(C)c(Cl)c1 (stereo unspecified) | 0 | - | - | 0 | 0 | 0
Cc1ccc(C(=O)c2cc([N+](=O)[O-])ccc2N2CCCCC2)cc1 | ? | 0 | 0 | 0 | ? | -85.4
CCN(CC)S(=O)(=O)c1cccc(C(=O)Nc2ccc(S(=O)(=O)NC3=NCCCCC3)cc2)c1 | 0 | - | 0 | ? | 0 | -62
COc1ccc(CNS(=O)(=O)c2cc(C(=O)Nc3cc(Cl)cc(Cl)c3)ccc2F)cc1 | 0 | - | - | 0 | - | -78
Cc1cc(NC(=O)c2c(F)cccc2Cl)n(-c2nc3ccccc3[nH]2)n1 | ? | ? | 14µM | 0 | ? | ?
CCOC(=O)c1c(C)n(C)c2ccc(O)c(CN3CCC(C)CC3)c12 | ? | 0 | ? | 0 | 11.2µM | -
CCn1c2ccccc2c2cc(C3C(C#N)=C(C)NC(C)=C3C#N)ccc21 | 0 | ? | 11µM | - | 0 | 0
CC1(C)CC(C(CCN(Cc2ccccc2)C(=O)c2ccco2)c2ccc(F)cc2)CCO1 (stereo unspecified) | ? | 0 | ? | 14µM | ? | 0
Fc1ccc(C2c3cccn3CCN2C(=S)Nc2cccc(Br)c2)cc1 (stereo unspecified) | 0 | 0 | 10µM | ? | 0 | 0
CC(C)N1CC=C(c2c[nH]c3ccccc23)CC1 | ? | 0 | ? | ? | 0 | -67
Cc1cc(/C=N/NC(=O)CC#N)c(C)n1-c1ccc([N+](=O)[O-])cc1 | 0 | 0 | 0 | 0 | 0 | -91
CCOC(=O)Cn1c(S(=O)(=O)Cc2cccc(F)c2)nc(-c2ccccc2)c1-c1ccccc1 | 7.3µM | 0 | ? | 0 | 2.6µM | ?
CCN(CC)CCN(C(=O)c1ccco1)c1nc2cc(C)cc(C)c2s1 | ? | - | - | 0 | - | 0
Cc1cc(NC(=O)COC(=O)c2ccc(Cl)cc2)no1 | - | - | - | 0 | - | 0
C=CCn1c(SCC(=O)NCCO)nc2sc(C)c(C)c2c1=O | 0 | 0 | 0 | 3.55µM | 0 | 0
COC(=O)c1ccc2c(=O)n(Cc3ccco3)c(SCC(=O)Nc3ccc(C)c(Cl)c3)nc2c1 | ? | 0 | 0 | 0 | ? | -63
COc1ccc(N(CC(=O)Nc2ccc(S(=O)(=O)N3CCOCC3)cc2)S(=O)(=O)c2ccc(F)cc2)cc1 | 0 | 0 | 14µM | 0 | ? | 0
COc1ccc(C(=O)/C=C/c2ccccc2OC)c(OC(=O)c2ccc([N+](=O)[O-])cc2)c1 | 0 | - | 12.6µM | 0 | ? | 0
CC1(c2ccccc2)CC(C)(C)N(C(=O)c2ccccc2Cl)c2ccccc21 (stereo unspecified) | 0 | - | - | 28µM | 0 | 0
O[C@H](c1cc(C(F)(F)F)nc2c(C(F)(F)F)cccc12)[C@H]1CCCCN1 | - | 0 | - | - | - | -
O=C1CCCC=C1[C@@H](O)C1CCCCC1 | - | 0[12.9 µM] | - | - | - | -
SMILES | LASV entry inh | FBPA Giardia inh | HCV inh | FMDV antiviral | Marburg entry inh | HCMV antiviral
O=C(Nc1ccc([N+](=O)[O-])cc1)c1cccc([N+](=O)[O-])c1 | - | - | - | 0 | - | 0
CCN(CC)S(=O)(=O)c1cc(C(=O)Nc2cc(C)on2)ccc1Cl | 0 | - | ? | 0 | 0 | -63.9
O=C(NCC(c1ccc2c(c1)OCO2)N1CCN(c2ccccc2)CC1)C(=O)Nc1ccccc1 (stereo unspecified) | ? | - | - | 0 | - | 0
O=C(c1ccc2c(c1)N(Cc1ccc(F)cc1)C(=O)c1ccccc1S2(=O)=O)N1CCCCCC1 | 0 | - | - | 0 | 0 | ?
Cc1cnc(C)c(-c2cccc3c2OC(CNC(=O)C2(c4ccc(Cl)cc4)CC2)C3)n1 (stereo unspecified) | - | - | - | 0 | - | -
COc1ccc(C(C[N+](=O)[O-])c2c(-c3ccccc3)cc3ccccn23)c(OC)c1 (stereo unspecified) | 0 | ? | 0 | 0 | 0 | -71
CC(C)(C)OC(=O)NS(=O)(=O)Nc1ccccc1Br | - | 0 | - | - | - | -
COC(=O)c1cc2c(C)nn(-c3ccccc3)c2s1 | 0 | 0 | 6.31µM | 0 | 0 | 0
C/C(=N\NC(N)=S)c1ccc(Cl)s1 | 0 | 0 | 0 | 0 | 0 | -67.5
Cc1c(C(=O)NCc2ccccc2C(F)(F)F)sc(=O)n1Cc1ccccc1C#N | - | - | - | 0 | - | -62
CCN1CCN(CC(=O)Nc2ccc(Cl)c(S(=O)(=O)N(C)C)c2)CC1 | - | ? | 0 | 0 | - | 0
Cn1c(=O)c(-c2ccc(Cl)cc2)nc2cncnc21 | - | 0 | - | 0 | - | -
Cc1ccc(-n2c3c(cc(C(=O)Nc4ccccc4C(N)=O)c2=O)C(=O)CC(C)(C)C3)cc1 | 0 | - | - | 0 | 0 | 0
COc1cc(NC(=O)C2=C(N3CCOCC3)/C(=C\c3ccc(N(C)C)cc3)CCC2)cc(OC)c1OC | ? | 0 | 6.3µM | ? | ? | -91
COCCCNC(=S)N1CCC(C(=O)c2ccc(Cl)cc2)CC1 | ? | 0 | 4µM | ? | ? | 0
O=C(Nc1cc(-c2ccc(Cl)cc2)no1)c1ccc(F)cc1 | ? | - | - | 0 | 0 | 0
C[C@@H](CN1CCC(Cc2ccccc2)CC1)[C@@H](O)c1ccc(O)cc1 | ? | 0 | ? | 0 | ? | 0
COCC(=O)Nc1cc(C(=O)N2CCN(C)C(c3ccccc3)C2)c2c(c1)nc(-c1ccncc1)n2C (stereo unspecified) | - | - | - | 0 | - | -
Cc1cc(C)n(S(=O)(=O)/C=C/c2ccccc2)n1 | ? | 0 | ? | 0 | 5.17µM | -67.4
Cc1cccc(C2=N[C@@H](Cc3ccccc3)CO2)c1 | - | 0 | - | - | - | -
CCCCCN1CSC(=S)N(Cc2ccccc2)C1 | 0 | 0 | 0 | 0 | 0 | ?
COc1ccc(C(=O)c2oc3ccccc3c2N)cc1 | 0 | 0 | 0 | 0 | 0 | -67
CC(=O)N1CCN(c2ccc(Nc3nc(C)nc4c3oc3ccccc34)cc2)CC1 | 0 | 0 | ? | 25µM | 0 | 0
CCOC(=O)C1=CCN(S(=O)(=O)c2ccc(Cl)cc2)C1c1cccc(Cl)c1 (stereo unspecified) | - | - | - | - | - | 0
CN(C)CCCN(C(=O)c1ccc(S(=O)(=O)N(C)C2CCCCC2)cc1)c1nc2ccc(F)cc2s1 | ? | - | 0 | 0 | ? | 0
Cn1cc(C(=O)N/N=C/c2ccc3c(c2)OCO3)c2ccccc21 | 0 | 0 | ? | 0 | 13µM | 0

Assay outcomes as filed in PubChem.
